PubChem BioAssay AID1159580 (chemical genetic matrix, 2015)
“And” between values parts separate entries of the source, which are not always exact repeats. Equal values may be shown once. Hit rate of the full screen: of about 5,500 compounds, about 2,000 (36%) were called active. Not shown: some 18% with an inconclusive outcome. Cut-off read from the data, not from the text of the source: active = normalized growth mostly below about 0.91 (no sharp cut-off); inconclusive = no clear call, values can overlap the other calls; inactive = mostly above about 0.92. The list shows a part of the results.

Assay: chemical genetic growth profiling, strain panel (AID 1159580);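 note: tested at 20 µM; growth read once vehicle control cultures reached saturation at 30 °C; 1 = growth at the plate median or of vehicle wells; lower values mean less growth of the strain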
Conditions: growth OD
[1] = S. cerevisiae deletion strains, locus YAL013W, strain DEP1, stronger effect = lower value
[2] = S. cerevisiae deletion strains, locus YBR229C, strain ROT2, stronger effect = lower value
[3] = S. cerevisiae deletion strains, locus YDL101C, strain DUN1, stronger effect = lower value
[4] = S. cerevisiae deletion strains, locus YDR150W, strain NUM1, stronger effect = lower value
[5] = S. cerevisiae deletion strains, locus YEL061C, strain CIN8, stronger effect = lower value
[6] = S. cerevisiae deletion strains, locus YGR052W, strain FMP48, stronger effect = lower value
[7] = S. cerevisiae deletion strains, locus YGR078C, strain PAC10, stronger effect = lower value
[8] = S. cerevisiae deletion strains, locus YHR030C, strain SLT2, stronger effect = lower value
[9] = S. cerevisiae deletion strains, locus YHR079C, strain IRE1, stronger effect = lower value
[10] = S. cerevisiae deletion strains, locus YHR082C, strain KSP1, stronger effect = lower value
[11] = S. cerevisiae deletion strains, locus YHR087W, strain rtc3, stronger effect = lower value
[12] = S. cerevisiae deletion strains, locus YJL095W, strain BCK1, stronger effect = lower value
[13] = S. cerevisiae deletion strains, locus YJL187C, strain SWE1, stronger effect = lower value
[14] = S. cerevisiae deletion strains, locus YJR043C, strain POL32, stronger effect = lower value
[15] = S. cerevisiae deletion strains, locus YJR066W, strain TOR1, stronger effect = lower value
[16] = S. cerevisiae deletion strains, locus YJR075W, strain HOC1, stronger effect = lower value
[17] = S. cerevisiae deletion strains, locus YKL203C, strain TOR2, stronger effect = lower value
[18] = S. cerevisiae deletion strains, locus YLR039C, strain RIC1, stronger effect = lower value
[19] = S. cerevisiae deletion strains, locus YLR058C, strain SHM2 (second series), stronger effect = lower value
[20] = S. cerevisiae deletion strains, locus YLR085C, strain ARP6, stronger effect = lower value
[21] = S. cerevisiae deletion strains, locus YLR113W, strain HOG1, stronger effect = lower value
[22] = S. cerevisiae deletion strains, locus YLR262C, strain YPT6, stronger effect = lower value
[23] = S. cerevisiae deletion strains, locus YML094W, strain GIM5, stronger effect = lower value
[24] = S. cerevisiae deletion strains, locus YMR219W, strain ESC1, stronger effect = lower value
[25] = S. cerevisiae deletion strains, locus YMR263W, strain SAP30, stronger effect = lower value
[26] = S. cerevisiae deletion strains, locus YNL153C, strain GIM3, stronger effect = lower value
[27] = S. cerevisiae deletion strains, locus YNL183C, strain NPR1, stronger effect = lower value
[28] = S. cerevisiae deletion strains, locus YNL207W, strain RIO2, stronger effect = lower value
[29] = S. cerevisiae deletion strains, locus YNL298W, strain CLA4 (second series), stronger effect = lower value
[30] = S. cerevisiae deletion strains, locus YNL322C, strain KRE1, stronger effect = lower value
[31] = S. cerevisiae deletion strains, locus YNR030W, strain Alg12, stronger effect = lower value
[32] = S. cerevisiae deletion strains, locus YOR119C, strain RIO1, stronger effect = lower value
[33] = S. cerevisiae deletion strains, locus YOR231W, strain MKK1, stronger effect = lower value
[34] = S. cerevisiae deletion strains, locus YPL055C, strain LGE1, stronger effect = lower value
[35] = S. cerevisiae deletion strains, locus YPL241C, strain CIN2, stronger effect = lower value
[36] = S. cerevisiae deletion strains, locus YPL256C, strain CLN2, stronger effect = lower value
[37] = S. cerevisiae deletion strains, locus YPR135W, strain CTF4, stronger effect = lower value

Measured: normalized growth

S=C(NCc1ccco1)Nc1ccc(Oc2ccc(Cl)cc2)cc1
0.247 (active) and 1.07 (inactive): [8]
active: [2] 0.868 | [5] 0.723 | [7] 0.915 | [13] 0.923 | [18] 0.41 | [20] 0.355 | [22] 0.463 | [23] 0.703 | [25] 0.85 | S. cerevisiae deletion strains, locus YMR307W, strain GAS1, stronger effect = lower value 0.364 | S. cerevisiae deletion strains, locus YNL128W, strain TEP1, stronger effect = lower value 0.887 | [29] 0.652 | [31] 0.544 | [34] 0.641 | [35] 0.361 | [36] 1.27 [resistant] | [37] 0.505 | S. cerevisiae strains, strain wild type, stronger effect = lower value 0.883
inactive: [1] 0.937 | [3] 0.933 | [4] 0.863 | [6] 1.04 | S. cerevisiae deletion strains, locus YGR229C, strain SMI1, stronger effect = lower value 0.987 | [9] 1.07 | [10] 1.14 | [11] 0.919 | [12] 0.948 | [14] 0.926 | [15] 1.13 | [16] 0.95 | S. cerevisiae deletion strains, locus YKL171W, strain NNK1, stronger effect = lower value 1.06 | [17] 1.04 | [19] 0.979 | [21] 1.11 | [24] 0.97 | [26] 0.936 | [27] 1.04 | [28] 1.02 | [30] 0.998 | [32] 1 | [33] 0.944

CC(Oc1ccc(Cl)cc1Cl)C(=O)NNC(=S)Nc1ccccc1 (stereo not given)
inactive: S. cerevisiae deletion strains, locus YAR019C, strain CDC15, stronger effect = lower value 0.983 | S. cerevisiae deletion strains, locus YBL105C, strain PKC1, stronger effect = lower value 0.978 | S. cerevisiae deletion strains, locus YBR135W, strain CKS1, stronger effect = lower value 0.982 | S. cerevisiae deletion strains, locus YBR136W, strain MEC1, stronger effect = lower value 0.98 | S. cerevisiae deletion strains, locus YBR160W, strain CDC28, stronger effect = lower value 0.975 | S. cerevisiae deletion strains, locus YDL017W, strain CDC7, stronger effect = lower value 0.986 | S. cerevisiae deletion strains, locus YDL028C, strain MPS1, stronger effect = lower value 0.977 | [3] 0.973 | S. cerevisiae deletion strains, locus YDL108W, strain KIN28, stronger effect = lower value 0.959 | S. cerevisiae deletion strains, locus YDL132W, strain cdc53, stronger effect = lower value 0.968 | S. cerevisiae deletion strains, locus YDL214C, strain PRR2, stronger effect = lower value 0.984 | S. cerevisiae deletion strains, locus YDR052C, strain DBF4, stronger effect = lower value 0.991 | S. cerevisiae deletion strains, locus YDR054C, strain cdc34, stronger effect = lower value 0.982 | S. cerevisiae deletion strains, locus YDR226W, strain ADK1, stronger effect = lower value 0.981 | S. cerevisiae deletion strains, locus YDR477W, strain SNF1, stronger effect = lower value 0.994 | S. cerevisiae deletion strains, locus YER123W, strain YCK3, stronger effect = lower value 0.983 | S. cerevisiae deletion strains, locus YER133W, strain GLC7, stronger effect = lower value 0.966 | S. cerevisiae deletion strains, locus YFL009W, strain cdc4, stronger effect = lower value 0.976 | S. cerevisiae deletion strains, locus YFL029C, strain CAK1, stronger effect = lower value 0.981 | S. cerevisiae deletion strains, locus YFR003C, strain YPI1, stronger effect = lower value 0.981 | S. cerevisiae deletion strains, locus YFR019W, strain FAB1, stronger effect = lower value 0.964 | S. cerevisiae deletion strains, locus YFR028C, strain CDC14, stronger effect = lower value 0.974 | S. cerevisiae deletion strains, locus YGR040W, strain KSS1, stronger effect = lower value 0.965 | [6] 0.982 | S. cerevisiae deletion strains, locus YGR092W, strain DBF2, stronger effect = lower value 0.905 | [8] 0.974 | [9] 1.01 | [10] 1.03 | S. cerevisiae deletion strains, locus YHR205W, strain SCH9, stronger effect = lower value 0.906 | S. cerevisiae deletion strains, locus YIL147C, strain SLN1, stronger effect = lower value 0.97 | [12] 0.927 | S. cerevisiae deletion strains, locus YJL128C, strain PBS2, stronger effect = lower value 0.943 | S. cerevisiae deletion strains, locus YJL157C, strain FAR1, stronger effect = lower value 0.973 | S. cerevisiae deletion strains, locus YJR016C, strain ILV3, stronger effect = lower value 0.971 | S. cerevisiae deletion strains, locus YJR066W, strain TOR1 (second series), stronger effect = lower value 0.94 | [15] 1.01 | S. cerevisiae deletion strains, locus YKL048C, strain ELM1, stronger effect = lower value 0.974 | S. cerevisiae deletion strains, locus YKL067W, strain YNK1, stronger effect = lower value 0.966 | S. cerevisiae deletion strains, locus YKL101W, strain HSL1, stronger effect = lower value 0.957 | S. cerevisiae deletion strains, locus YKL193C, strain SDS22, stronger effect = lower value 0.977 | [17] 1.02 | [21] 0.981 | S. cerevisiae deletion strains, locus YLR133W, strain CKI1, stronger effect = lower value 0.959 | S. cerevisiae deletion strains, locus YLR403W, strain SFP1, stronger effect = lower value 0.908 | S. cerevisiae deletion strains, locus YML070W, strain DAK1, stronger effect = lower value 0.98 | S. cerevisiae deletion strains, locus YMR001C, strain CDC5, stronger effect = lower value 0.981 | S. cerevisiae deletion strains, locus YMR205C, strain PFK2 (second series), stronger effect = lower value 0.968 | S. cerevisiae deletion strains, locus YMR277W, strain FCP1, stronger effect = lower value 0.98 | S. cerevisiae deletion strains, locus YNL006W, strain LST8, stronger effect = lower value 0.976 | S. cerevisiae deletion strains, locus YNL020C, strain ARK1, stronger effect = lower value 0.954 | S. cerevisiae deletion strains, locus YNL161W, strain CBK1, stronger effect = lower value 0.984 | [27] 1.01 | [28] 0.958 | S. cerevisiae deletion strains, locus YNL222W, strain SSU72, stronger effect = lower value 0.973 | S. cerevisiae deletion strains, locus YNL307C, strain MCK1 (second series), stronger effect = lower value 0.873 | S. cerevisiae deletion strains, locus YOL078W, strain AVO1, stronger effect = lower value 0.972 | S. cerevisiae deletion strains, locus YOL136C, strain PFK27, stronger effect = lower value 0.938 | S. cerevisiae deletion strains, locus YOR061W, strain CKA2, stronger effect = lower value 0.968 | [32] 1.03 | [33] 0.993 | S. cerevisiae deletion strains, locus YOR329C, strain SCD5, stronger effect = lower value 0.982 | S. cerevisiae deletion strains, locus YPL031C, strain PHO85, stronger effect = lower value 0.995 | S. cerevisiae deletion strains, locus YPL153C, strain RAD53, stronger effect = lower value 0.993 | S. cerevisiae deletion strains, locus YPL204W, strain HRR25, stronger effect = lower value 0.944 | S. cerevisiae deletion strains, locus YPL209C, strain IPL1, stronger effect = lower value 0.98 | [36] 1.12 | S. cerevisiae deletion strains, locus YPR025C, strain CCL1, stronger effect = lower value 0.978 | S. cerevisiae deletion strains, locus YPR106W, strain ISR1, stronger effect = lower value 0.977 | S. cerevisiae deletion strains, locus YPR111W, strain DBF20, stronger effect = lower value 0.961 | S. cerevisiae deletion strains, strain NNK1, stronger effect = lower value 0.973 | S. cerevisiae deletion strains, strain TSCII, stronger effect = lower value 0.983

CCN(C(=S)Nc1ccc(OC)cc1)c1ccccc1
inactive: [1] 1 | [2] 1.02 | [3] 1.01 | S. cerevisiae deletion strains, locus YDL134C, strain PPH21, stronger effect = lower value 1.01 | [4] 0.917 | [5] 1 | [7] 0.989 | [8] 1.12 | [11] 1.01 | [13] 1.01 | [14] 1.01 | [16] 1 | S. cerevisiae deletion strains, locus YKL190W, strain CNB1, stronger effect = lower value 1.02 | [18] 0.921 | [19] 1.03 | [20] 0.976 | [22] 0.985 | [23] 1 | [24] 1.02 | [25] 1.01 | [26] 0.988 | [29] 0.99 | [30] 1.02 | [31] 0.992 | [34] 0.89 | [35] 0.999 | [37] 0.884
